Measurements reported in ChEMBL document CHEMBL3433997, “St. Jude Leishmania screening dataset” (2016).
Several values for one entry are separate records, joined by “and”; a condition that tells them apart may be missing. Equal values may be shown once.

How the values were obtained:
Type in all cases: functional
[1] = biological target: Solute carrier family 2, facilitated glucose transporter member 1 (Homo sapiens) (UniProt P11166); experiment: ST_JUDE_LEISH: Cytotoxicity at 2uM final concentration against transgenic Leishmania Mexicana promastigotes LmGLUT1 that are glucose transport deficient and complemented with the human glucose transporter GLUT1. Activity is measured by DNA content using SYBR green in vitro
Solute carrier family 2, facilitated glucose transporter member 1 (Homo sapiens), sequence (P11166 whole entry): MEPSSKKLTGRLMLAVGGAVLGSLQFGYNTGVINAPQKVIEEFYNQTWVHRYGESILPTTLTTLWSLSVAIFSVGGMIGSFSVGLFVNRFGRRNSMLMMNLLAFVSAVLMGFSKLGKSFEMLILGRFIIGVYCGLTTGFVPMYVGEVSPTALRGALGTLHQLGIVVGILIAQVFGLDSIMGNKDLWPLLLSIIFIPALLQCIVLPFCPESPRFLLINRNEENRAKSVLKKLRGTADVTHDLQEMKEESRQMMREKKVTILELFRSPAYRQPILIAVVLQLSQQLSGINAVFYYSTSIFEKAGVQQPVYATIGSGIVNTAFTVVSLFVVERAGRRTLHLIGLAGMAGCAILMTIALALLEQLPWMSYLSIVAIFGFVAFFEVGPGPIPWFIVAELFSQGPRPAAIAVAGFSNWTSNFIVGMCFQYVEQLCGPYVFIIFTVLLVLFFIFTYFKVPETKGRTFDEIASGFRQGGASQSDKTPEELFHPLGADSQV

[2] = biological target: Hexose transporter 1 (Plasmodium falciparum) (UniProt O97467); experiment: ST_JUDE_LEISH: Cytotoxicity at 2uM final concentration against transgenic Leishmania Mexicana promastigotes LmPfHT that are glucose transport deficient and complemented with the Plasmodium falciparum hexose transporter. Activity is measured by DNA content using SYBR green in vitro
[3] = biological target: Glucose transporter (Leishmania mexicana) (UniProt O61059); experiment: ST_JUDE_LEISH: Cytotoxicity at 2uM final concentration against transgenic Leishmania Mexicana promastigotes LmGT2 that are glucose transport deficient and complemented with the L. Mexicana glucose transporter 2. Activity is measured by DNA content using SYBR green in vitro

SMILES | inhibition [1] | inhibition [2] | inhibition [3]
Cc1cc(=O)c(-c2ccc(Oc3cccc(Cl)c3)cc2)c(C)[nH]1 | 6.01% | 5.62% | 2.24%
CCOc1c(Cl)cc(Cl)cc1CNCCCNc1nc2ccccc2[nH]1 | 1.3% | 6.95% | 4.33%
COc1cccc(CCNCCCCCCNCCc2ccc(Cl)cc2)c1 | 2.26% | 2.74% | 2.55%
CCCNCc1ccc(-c2ccc(CN(CCOC)C(=O)[C@H]3CCCO3)cc2)nc1 | 4.56% | 4.55% | 4.1%
COc1ccc(-n2cc(CNCCCn3ccnc3)c(-c3cccc(F)c3)n2)cc1 | 1.74% | 2.48% | -5.03%
CO/C(=C\C=C\c1cc2cc(Cl)c(Cl)cc2[nH]1)C(=O)NCCCN1CCCC[C@H]1C | 3.27% | 2.98% | 1.43%
CC(C)(C)c1nn(-c2ccccc2)c2[nH]c(=O)c(CNC3CCCC3)cc12 | 3.76% | 1.66% | 2.65%
COC(=O)c1cccc(CNCc2ccc(-c3ccc(-c4nc5cccc(C)c5[nH]4)s3)cc2)c1 | 6.31% | 2.96% | 1.56%
CCNc1cc(C)nc(Nc2ccc(NC(=O)C3CCCC3)cc2)n1 | 8.61% | 6.7% | 3.57%
CN1CCCN(Cc2ccc(-c3cccc(NC(=O)c4ccc(F)cc4)c3)cc2)CC1 | 19.9% | 13.8% | 12.4%
c1ccc2c(Nc3ccc(OCCOCCOc4ccc(Nc5c6ccccc6nc6ccccc56)cc4)cc3)c3ccccc3nc2c1 | -2.9% | -1.87% | 4.94%
Cn1nc(-c2ccccc2F)c2cc(C(=O)Nc3cccnc3)sc21 | 3.76% | 2.08% | 2.9%
COc1ccc(C2CC(c3cccs3)=NN2C(=O)CNc2ccccc2F)cc1OC (stereo not drawn) | 2.69% | 1.72% | 2.76%
O=C(Nc1ccc(Cn2ncc(N3CCCNCC3)c(Cl)c2=O)cc1)Nc1ccc(-c2ccccc2)cc1 | -0.52% and 1.84% | 0.35% and 2.4% | -4.66% and 1.38%
C=C[C@]1(C)C[C@@H](OC(=O)CNC[C@@H](O)CN2C[C@H](c3ccnc4ccc(OC)nc34)OC2=O)[C@@]2(C)[C@@H]3C(=O)CC[C@@]3(CC[C@@H]2C)[C@@H](C)[C@@H]1O | 2.09% | 1.68% | 1.03%
CCN(CC)CCCC(C)Nc1ccnc2[nH]c3ccccc3c12 (stereo not drawn) | 6.4% | 6.62% | 4.63%
CO/C(=C/C=C/c1cc2cc(Cl)c(Cl)cc2[nH]1)C(=O)NC1CC(C)(C)N(C)C(C)(C)C1 | 2.45% | 0.74% | -0.41%
N#Cc1ccc(C=NNc2nc3ccccc3[nH]2)cc1 | 3.61% | 1.98% | -0.11%
COc1ccccc1C1CCN(C2CCC(NC(=O)/C=C/c3cc(F)cc(F)c3)CC2)CC1 (stereo not drawn) | -1.84% | -1.17% | -2.6%
CC(C)n1c(CC2CCN(CC3CCN(C(=O)/C=C/c4ccc(Cl)c(Cl)c4)CC3)CC2)nc2ccccc21 | -1.74% | -2.38% | -2.53%
CC1(C)OC[C@]2(C)[C@@H](CC[C@]3(C)C4=CC(=O)CCC4CC[C@@H]23)O1 (stereo partly drawn) | 0.57% | 1.6% | 2.59%

SMILES | inhibition [1] | inhibition [2] | inhibition [3]
O=S(=O)(Nc1ccc(-c2ccc(CN3CCCC3)cc2)cc1)c1cccc2cccnc12 | 78% | 85.2% | 71.7%
CC(CN1CCN(CC(c2ccc(F)cc2)N2CCN(C)CC2)CC1)C(=O)c1ccc(O)cc1 (stereo not drawn) | 2.71% | 2.35% | 2.04%
COC(=O)c1cccc(NC(=O)NC2CCN(c3ccnc(Nc4ccc(OC)cc4)n3)C2)c1 (stereo not drawn) | 0.29% | 0.86% | 0.1%
CCN(CCCN1CCCCC1)c1cc(C)nc(Nc2ccc(Oc3ccccc3)cc2)n1 | 5.66% | 5.07% | 5.44%
CC(C)C1C(O)=C(c2ccc3ccccc3c2)C(=O)N1Cc1ccsc1 (stereo not drawn) | 4.27% | 5.59% | 2.54%
CCCCCCN1CCC(NCc2ccc(C(F)(F)F)cc2)CC1 | 2.05% | 1.54% | 5.77%
CS(=O)(=O)c1cccc(-c2cnc(N)c3cc(-c4cccc(F)c4)ccc23)c1 | 1.57% | 1.63% | 0.94%
CCC(C)NC(=O)Nc1ccc(-c2cccc(-c3nc4cc(C(F)(F)F)ccc4[nH]3)c2)cc1 (stereo not drawn) | 9.64% | 8.86% | 4.56%
Cc1c[nH]c2ccc(/C=C/C(=O)NC3CCC(CCN4CCc5ccc(C#N)cc5CC4)CC3)cc12 (stereo not drawn) | 5.06% | 5.55% | 0.32%
FC(F)(F)c1ccc2[nH]c(-c3ccc(-c4ccc(CNCc5cnn(-c6ccccc6)n5)cc4)s3)nc2c1 | 2.88% | 1.1% | 2.24%
COc1c(Br)cc(Br)cc1-c1ccc(CN2C3CCCC2CCC3)[nH]1 | 4.44% | 7.84% | 2.48%
CCCCCCN1CCN(Cc2cccc(NC(=O)c3cc4ccccc4o3)c2)CC1 | 1.59% | 1.56% | 1.59%
CSc1ccc(CN2CCC(CNC(=O)c3cc(-c4ccccc4F)cs3)C2)cc1 (stereo not drawn) | 0.69% | -0.86% | -3.72%
Cc1ccc(Oc2ccc(NC(=O)CNc3ccccc3N3CCCC3=O)cc2)cc1 | 6% | 6.14% | 5.01%
O=C(Nc1nc2cc(S(=O)(=O)NCc3ccc(Cl)c(Cl)c3)ccc2n1CCCn1ccnc1)c1ccc(Cl)cc1 | 6.51% | 4.45% | 4.53%
O=C(Nc1ccc(Cl)cc1)Nc1ccc(-c2cccc(-c3nc4ccccc4[nH]3)c2)cc1 | 1.48% | 2.71% | -1.97%
CCOc1cc(NCCCNc2ncc([N+](=O)[O-])cc2C)nc2ccccc12 | 1.72% | -1.69% | 0.83%
Cc1noc(C)c1-c1ccc2c(Nc3nccc4ccccc34)c(C(N)=O)cnc2c1 | 103% | 89.7% | 102%
CCN(CC)CC(O)c1cc(-c2ccc(OC)cc2)nc2cc(Cl)ccc12 (stereo not drawn) | 6.97% | 5.08% | 7.55%
O=C(Nc1cccc(-c2ccc(CN3CCC(O)CC3)cc2)c1)c1ccc(Cl)cc1 | 2.51% | 3.64% | 1.52%
COc1cccc(C2(c3cccc(OC)c3)N=C(N)N(CCCc3ccccc3)C2=O)c1 | -0.49% | -0.23% | -2.44%

SMILES | inhibition [1] | inhibition [2] | inhibition [3]
CC(=O)Oc1cc(C(=O)Nc2ccc(Cl)cc2)cc2ccccc12 | 7.81% | 5.31% | 5.8%
NC(=O)N1CCN(Cc2ccc(Br)cc2)CC1 | 0.39% | 1.05% | 1%
CCN1CCN(C(=O)NC(C(=O)N2CCCC(COc3ccc(Cc4ccccc4)cc3)C2)c2cccs2)C(=O)C1=O (stereo not drawn) | 3.59% | 3.3% | 4.28%
O=C(/C=C/c1ccc(Cl)c(Cl)c1)NCCCCCN1CCC(CCNC(=O)/C=C/c2cc(C(F)(F)F)ccc2F)CC1 | -4.09% | -2.42% | 2.28%
Nc1cc(-c2cc3c(OCc4ccccc4)cccc3[nH]2)ccn1 | 1.13% | 4.32% | 1.6%
Nc1ncc(-c2ccc(NC(=O)Nc3cc(C(F)(F)F)ccc3F)cc2)c(N)n1 | -0.9% | 0.23% | 0.6%
CCCCN(CCCC)CCNC(=O)c1cc(OC(F)(F)F)ccc1O | 1% | 0.8% | 0.03%
CS(=O)(=O)c1ccc(-c2cncc(Nc3cccc([N+](=O)[O-])c3)c2)cc1 | 7.42% | 7% | 6.3%
c1cncc(CCNCc2ccc(-c3cccc(-c4nc5ccccc5[nH]4)c3)cc2)c1 | -0.73% | 0.67% | -0.38%
Cc1cc(N(C)C)nc(Nc2ccc(NC(=O)C(C)Oc3ccccc3)cc2)n1 (stereo not drawn) | 13.2% | 14.5% | 9.35%
Cc1ccc2nc(C)cc(N/N=C/c3ccccc3[N+](=O)[O-])c2c1 | 10.8% | 6.78% | 7.96%
CCn1ccc2c(N3CCCS3(=O)=O)cc(C(=O)N[C@@H](Cc3ccccc3)[C@H](O)CNC(C)(C)c3cccc(OC)c3)cc21 | 0.43% | 2.4% | 1.49%
CCCCN1CCN(Cc2cccc(NC(=O)c3ccc(Cl)c(Cl)c3)c2)CC1 | 13.4% | 10.1% | 10.5%
Cc1cc(NCCC(=O)NCCc2ccccc2)nc(NCCc2ccc(F)cc2)n1 | 2.76% | 3.87% | 2.22%
COc1cc(C(=O)N2CCOC(CCN3CCc4c(c5ccccc5n4C)C3)(c3ccc(Cl)c(Cl)c3)C2)cc(OC)c1OC (stereo not drawn) | -0.35% | 0% | -1.26%
CCCCn1c(N)c(N(Cc2ccco2)C(=O)C=Cc2cc(OC)c3c(c2)OCCO3)c(O)nc1=O | 3.56% | 1.02% | 3.32%
Cc1cc(F)ccc1Nc1nc(N(C)c2ccccc2)c2cc(OCCCN(C)C)ccc2n1 | 2.53% | 3.15% | 4.25%
COc1ccc2ncc(Cl)c(CCN3CC[C@@H](CNCc4cc5c(cn4)OCS5)C3)c2n1 | 6.89% | 7.89% | 12.2%
C/C=C/C=C/C1=NCCc2cc(OCCC)ccc21 | 71.8% | 74.1% | 17.7%
